Only some compounds are listed: those with a hit (about 5.2% of all), similar ones and a draw of the others.
ALR inh – inhibitors of human ALR sulfhydryl oxidase, primary screen, biochemical, H2O2 detection, HRP-luminol luminescence, single point. FAD-linked sulfhydryl oxidase ALR (Homo sapiens), P55789. purified ALR, DTT oxidation. inhibition, % (no concentration beside the values). 290,000 tested, 3.8% active;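 active = mean replicate inhibition above about 79%, with every replicate also reaching it, limit read from the data; inconclusive = only one of the two criteria met; inactive = mean below limit and not every replicate reaching it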
Target sequence (P55789 whole entry, looked up): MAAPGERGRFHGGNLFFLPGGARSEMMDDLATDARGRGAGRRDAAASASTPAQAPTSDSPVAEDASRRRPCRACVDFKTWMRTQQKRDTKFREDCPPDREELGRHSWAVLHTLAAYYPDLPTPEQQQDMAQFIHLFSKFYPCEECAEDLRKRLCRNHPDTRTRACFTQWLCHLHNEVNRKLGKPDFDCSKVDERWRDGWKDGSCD
Yeast superoxide – reduction of superoxide in aged yeast, primary screen, HTS; S. cerevisiae aged cells, superoxide DHE fluorescence; active compounds read low; superoxide response (% of plate mean), % at 10 µM; 330,000 tested, 0.18% active; AID 2690, 2010;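 active = superoxide response under a set limit, about three screen SD below normal, cut at about 65% in these data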;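 note: yeast aged for seven days with compound at 30 °C before DHE staining; 100% = average MFI of all compound-treated wells on the plate with controls excluded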
APOBEC3G inh – APOBEC3G DNA deaminase inhibitors, primary screen, biochemical, fluorescence, single-stranded DNA substrate, uHTS; 330,000 tested, 0.28% active; recombinant A3G, ssDNA deamination FAM/TAMRA fluorescence; inhibition, % at 20 µM; DNA dC->dU-editing enzyme APOBEC-3G (Homo sapiens), Q9HC16;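 active = inhibition of at least 40% at 20 µM, with no more than 30% in the related APOBEC3A deaminase screen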;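 note: plate controls were DMSO wells with A3G for no effect and wells lacking A3G enzyme for full effect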
APOBEC3A inh – APOBEC3A ssDNA deaminase inhibitors, primary screen, selectivity assay for APOBEC3G inhibitor project, biochemical, FAM/TAMRA oligo cleavage fluorescence; DNA dC->dU-editing enzyme APOBEC-3A (Homo sapiens), P31941; recombinant A3A, FAM/TAMRA ssDNA deamination fluorescence; inhibition, % at 20 µM; 330,000 tested, 0.41% active; AID 493011, 2011;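 active = at least 40% inhibition at 20 µM here, with at most 30% in a related deaminase screen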;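 note: plate controls were A3A with DMSO for no effect and wells lacking A3A enzyme for full effect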
Target sequence (P31941 whole entry, looked up): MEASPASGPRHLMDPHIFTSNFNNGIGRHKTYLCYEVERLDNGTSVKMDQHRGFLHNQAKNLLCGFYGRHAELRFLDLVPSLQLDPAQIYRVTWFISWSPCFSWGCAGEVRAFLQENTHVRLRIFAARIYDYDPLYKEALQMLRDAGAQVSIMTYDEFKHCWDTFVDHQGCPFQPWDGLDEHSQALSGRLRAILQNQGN
PfM18AAP inh – PfM18AAP inhibitors, malaria aminopeptidase, primary screen, biochemical, QFRET, recombinant enzyme; AID 1822, 2009; 290,000 tested, 1.2% active; inhibition, % at 7.35 µM; H-Glu-NHMec fluorogenic cleavage;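 active = inhibition above the campaign mean inhibition over all tested compounds plus 3 SD, cut at about 28% in these data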;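 note: 0% = plate median of test compound wells and 100% = 2 mM ZnCl2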
NRP1-CendR mod – modulators of CendR peptide binding to NRP-1, primary screen, biochemical, fluorescence polarization, uHTS; Neuropilin-1 (Homo sapiens), O14786; FAM-RPARPAR peptide binding to NRP-1; inhibition, % at 25 µM; 360,000 tested, 0.85% active; AID 602438, 2012;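 active = inhibition or corrected inhibition above about 18%, plus a signal ratio from 0.5 to 1.5, limit read from the data, passing the limit was not always enough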
* = called active by the depositor; ? = inconclusive; · = no result shown.

SMILES	ALR inh	Yeast superoxide	APOBEC3G inh	APOBEC3A inh	PfM18AAP inh	NRP1-CendR mod
CCOC(=O)CN1Cc2cccc(C(=O)O)c2C1=O	-5	90	3	10	1	-3
CN(CC(=O)Nc1ccc(C(N)=O)cc1)CC(=O)Nc1ccccc1Br	-7	91	0	1	-5	1
O=C(O)COc1ccc(-c2nc(-c3ccccc3)c(-c3ccccc3)[nH]2)cc1	99*	94	-10	-4	12	-6
Cc1cccc(OCC(=O)NN2C(=O)C3C4C=CC(O4)C3C2=O)c1 (stereo not given)	-16	103	-3	4	-1	-3
CCCCc1c(-c2cccc(F)c2)ncn1CCc1ccccc1OC	·	·	·	·	·	-2
CC(=O)N1CCN=C1SCc1cccc(C(F)(F)F)c1	99*	111	-3	-1	4	0
Cc1cccc(NC(=O)C2CCCN2C(=O)OCc2ccccc2)c1 (stereo not given)	8	120	-12	-6	·	4
CC(NC(=O)CN1CCN(C(=O)c2cccs2)CC1)c1ccc(F)cc1F (stereo not given)	-4	85	-4	-2	·	-3
Cc1cc(C(=O)N2CCN(c3ccccc3O)CC2)c(C)o1	98*	97	-13	-6	·	-3
O=C(Nc1ncn[nH]1)c1c(Cl)ccc(Cl)c1Cl	1	86	-5	1	-7	1
Cc1ccc2cc(CN(CCCN(C)C)C(=O)NCc3ccccc3)c(=O)[nH]c2c1C	-4	93	-4	-1	1	38*
CC1CCCN(C(c2cccs2)c2nnnn2Cc2ccccc2)C1 (stereo not given)	·	100	-6	-6	7	-5
Cc1ccc(NC(=O)c2cc(NC(=O)c3ccccc3C(=O)O)ccc2N2CCCCC2)cc1	99*	88	-6	2	0	-26
COc1cc(/C=N\NC(=O)C2CC3C=CC2C3)ccc1O (stereo not given)	100*	120	1	-1	4	8
C=CCN1C=CC(=CC=C(C#N)C#N)C=C1	99*	102	-10	-3	-4	-216
CCN(CC)c1ccc(/C=N/N2C(C)CCCC2C)c(O)c1 (stereo not given)	98*	100	-6	0	17	-1
CCC(C)NCC(=O)Nc1ccc(-c2nc3cc(NC(=O)CNC(C)CC)ccc3o2)cc1 (stereo not given)	-12	94	-6	-2	-10	9
Cc1nc2c3ccccc3nc(NNC(=O)CCC(=O)NC(C)C)n2n1	16	97	-8	-2	26	13
O=C1/C(=C\c2ccco2)NC(=S)N1c1ccccc1	-10	102	-3	6	12	-66
Nc1nc(CSCc2ccccc2)nc(N2CCOCC2)n1	-1	99	0	0	1	12
O=C1CSC(c2ccc([N+](=O)[O-])cc2)N1c1ccccc1 (stereo not given)	98*	101	-5	-4	-4	-3
Cn1nc(-c2ccc(Cl)cc2)c2cc(C(=O)NCCCN3CCCC3)sc21	94*	95	-4	-1	0	-6
CC(=O)N1CCN(C(=O)CNc2cc(C(F)(F)F)ccc2OCC(F)(F)F)CC1	6	90	2	3	-1	-9
CC(c1n[nH]c(=S)n1-c1ccc(Cl)cc1)N(C)C (stereo not given)	41	108	-1	-4	26	18
O=C(c1ccc(Cl)c(S(=O)(=O)N2CCOCC2)c1)N1CCCC1	5	96	-4	1	-12	3
SMILES	ALR inh	Yeast superoxide	APOBEC3G inh	APOBEC3A inh	PfM18AAP inh	NRP1-CendR mod
Cn1c(-c2ccc(F)cc2)cnc1SCC(=O)N1CCCCC1	·	95	4	5	4	6
CC(=O)NCC1CCCN(C(=O)c2oc3c(F)cccc3c2C)C1 (stereo not given)	1	104	2	2	-9	11
COc1ccc(/C(C)=N/Nc2cccc(C(=O)O)c2)cc1OC	-14	94	2	5	13	-10
Cc1ccc(-c2nn3c(C)nnc3s2)cc1NC(=O)c1ccc(-c2ccc(Cl)cc2Cl)o1	·	97	-3	43*	-8	16
O=C(O)C1=CC(=C(c2ccc(O)c(C(=O)O)c2)c2ccc(O)c(C(=O)O)c2)C=CC1=O	97*	96	·	·	·	·
Cc1noc(C)c1C(=O)Nc1ccc(N(C)C)cc1	99*	111	-4	-5	1	-4
COc1ccc2nc(NNC(=O)C3COc4ccccc4O3)sc2c1 (stereo not given)	99*	110	-4	-2	31*	-4
COc1nccnc1NS(=O)(=O)c1ccc(NC(=S)NC(=O)c2ccccc2)cc1	87*	114	-6	-5	12	-8
CCOc1ccc(S(=O)(=O)Nc2nc3ccccc3nc2Cl)cc1	88*	92	-7	0	-8	-2
N#Cc1c(Cl)nc2c(c1C#N)CCCC2	97*	110	-8	-2	-1	8
Cc1ccc(NC2CCCN(C(=O)c3ccccc3-c3ncc[nH]3)C2)cc1C (stereo not given)	99*	107	-4	-3	1	10
COc1cccc(C2c3[nH]c4ccccc4c3C[C@H]3C(=O)N(c4ccccc4C(=O)NCCCN4CCOCC4)C(=O)N23)c1 (stereo not given in full)	99*	116	-8	-3	9	8
O=C(NC(=S)NNC(=O)c1ccco1)c1ccccc1	88*	117	8	-2	9	-9
COc1ccc(C(CNC(=O)c2ccc(Cl)c(NC(=O)c3cccs3)c2)N2CCCC2)cc1 (stereo not given)	-11	95	-8	-2	·	-1
CCOC(=O)Cc1csc(SCC(=O)N2CCN(c3ccc(OC)cc3)CC2)n1	87*	88	-6	-2	2	-16
Cc1csc(SCC(=O)Nc2cccc(S(=O)(=O)N3CCCC3)c2)n1	·	114	-7	-3	-1	26*
Cc1c(NC(=O)COC(=O)/C=C/c2ccccc2Br)c(=O)n(-c2ccccc2)n1C	15	82	0	1	·	3
N#CCC(=O)Nc1ccc(C(=O)NNC(=S)NC2CCCCC2)cc1	94*	117	-8	-6	·	-19
O=C(Cn1nc(C(=O)O)c2ccccc2c1=O)NCc1ccco1	8	85	-3	4	2	-4
CCN1CCN(C(=O)c2ccc3c(c2)N(Cc2ccc(C)cc2)CCS3)CC1	99*	91	-4	-4	-1	4
CCCCCC(=O)NNC(=S)NC(=O)c1ccc([N+](=O)[O-])cc1	88*	124	12	0	31*	1

Assay outcomes from PubChem BioAssay.
